In PubChem BioAssay (NCI) one finds growth data, which are given here for 3 compounds.

Compounds without any hit were thinned out: in the full panel of roughly 83,000, 20% have a hit.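 In brief: 96-well plates, 48 h treatment, single concentration, percent growth endpoint.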 Calls of active or inactive are those of the source. The calls were made as follows: active = growth percent below 10; inactive = the rest.

The subject of the assay is HL-60(TB) leukemia. In words: NCI-60 one-dose screen, 48 h (100 = growth as untreated, 0 = no growth, -100 = all killed). To be noted: 10 µM unless noted.
`O=C(Nc1ccc(NS(=O)(=O)c2ccc(F)cc2)cc1)C12CC3CC(CC(C3)C1)C2`: the growth was 96.1% (inactive). In the case of `CCN(CC)CCC(CNc1c2ccc([N+](=O)[O-])cc2nc2cc(OC)c(OC)cc12)c1ccccc1` (stereo not drawn), the growth is -15.9% (active). With `CCO/C=N/S(=O)(=O)c1cc2c(cc1Cl)NC=NS2(=O)=O` the figure was 112% (inactive).
